A selection: hits, their analogues and other compounds. The true share with any hit is near 1.9%.
Fam108B counter = blocks mouse Fam108B hydrolase in RBBP9 counter-screen; recombinant Fam108B, FP-Rh probe fluorescence polarization; inhibition, % at 9.51 µM; actives 0.33% (n = 300,000);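 active = inhibition above the screen mean inhibition plus 3 SD, computed separately per campaign, cut at about 18% in these data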;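 also: inhibitors lower polarization as less probe binds the enzyme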
GSTO1 inh = blocks human GSTO1 in RBBP9 counter-screen | inhibition, % at 5.96 µM | P78417 | recombinant GSTO1, activity-based probe fluorescence polarization | actives 1.1% (n = 300,000);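 active = inhibition above the campaign mean inhibition plus 3 SD, cut at about 35% in these data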
PME-1 inh = blocks human protein phosphatase methylesterase 1; inhibition, % at 5.9 µM; actives 0.53% (n = 320,000); AID 2130; recombinant PME-1, FP-Rh probe fluorescence polarization; Q9Y570;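 active = inhibition above the campaign mean of all compounds plus 3 SD, cut at about 26% in these data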;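 also: competitive labeling of PME-1 active site by serine hydrolase directed probe; inhibitors block probe labeling so polarization falls and inhibition rises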
Target sequence (Q9Y570 whole entry, looked up): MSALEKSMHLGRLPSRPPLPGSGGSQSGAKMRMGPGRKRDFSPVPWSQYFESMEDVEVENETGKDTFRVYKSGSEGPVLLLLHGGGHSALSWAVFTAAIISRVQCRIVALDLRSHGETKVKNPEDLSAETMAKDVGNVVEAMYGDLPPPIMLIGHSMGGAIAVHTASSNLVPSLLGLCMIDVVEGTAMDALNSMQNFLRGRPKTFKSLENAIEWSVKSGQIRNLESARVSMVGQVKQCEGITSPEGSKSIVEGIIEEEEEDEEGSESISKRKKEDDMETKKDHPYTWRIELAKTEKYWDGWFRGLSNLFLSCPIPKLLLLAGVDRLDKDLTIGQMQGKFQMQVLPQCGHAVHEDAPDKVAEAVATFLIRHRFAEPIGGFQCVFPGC
PREPL inhibitor = inhibits the human prolyl oligopeptidase-like enzyme. Q4J6C6. recombinant PREPL, fluorescence polarization activity-based probe. inhibition, % at 5.96 µM. actives 0.68% (n = 320,000). AID 2751; in the data active = inhibition above about 43%
LYPLA2 inh = blocks human lysophospholipase 2, a PME1 counter-screen. inhibition, % at 5.9 µM. AID 2177. recombinant LYPLA2, FP-Rh probe fluorescence polarization. O95372. actives 0.38% (n = 320,000);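 active = inhibition above the screen-wide mean plus 3 SD, limit set per campaign, cut at about 26% in these data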
LYPLA1 inh = LYPLA1 (human) inhibition in PME1 counter-screen | AID 2174 | inhibition, % at 5.9 µM | recombinant LYPLA1, FP-Rh probe fluorescence polarization | actives 0.16% (n = 320,000);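 active = inhibition above the mean of all tested compounds plus 3 SD, set per campaign, cut at about 14% in these data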;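 also: inhibitors block serine hydrolase probe labeling of LYPLA1 so polarization falls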
Target sequence (O75608 whole entry, looked up): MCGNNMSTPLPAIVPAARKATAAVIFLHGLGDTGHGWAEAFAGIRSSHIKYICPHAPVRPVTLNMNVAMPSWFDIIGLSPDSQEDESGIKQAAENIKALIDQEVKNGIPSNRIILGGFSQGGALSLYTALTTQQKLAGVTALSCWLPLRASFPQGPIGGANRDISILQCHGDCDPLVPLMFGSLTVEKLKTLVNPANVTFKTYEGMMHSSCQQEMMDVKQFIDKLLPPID
Fam108b confirm = Fam108b (mouse) hydrolase inhibition, confirmation assay. shares compounds with Fam108B counter. recombinant Fam108b, FP-Rh probe fluorescence polarization. inhibition, % at 9.51 µM. actives 44% (n = 930). AID 1978;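 active = inhibition above a limit from the primary screen, the mean over all compounds plus 3 SD, cut at about 19% in these data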;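 also: inhibitors free the probe so polarization falls as inhibition rises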
Fam108b inh = mouse ABHD17B inhibition. shares compounds with Fam108B counter. inhibition, % at 20 µM. actives 44% (n = 260). recombinant Fam108b, gel-based ABPP, fluorophosphonate probe; in the data active = inhibition above about 40%
Of the large screens only hits and unclear results are named; the others gave an inactive call (follow-up assays come after a bar, where shown).

COc1ccc(-c2nc(-c3ccccc3)c(-c3cc([N+](=O)[O-])ccc3C)[nH]2)cc1O	Fam108B counter 27.7, PME-1 inh 38.9 | Fam108b confirm inactive
COc1ccc(Nc2nc(-c3cccs3)nc3ccccc23)cc1	Fam108B counter 28 | Fam108b confirm inactive
COc1cc2c(cc1NC(=S)Nc1cccc(C(F)(F)F)c1)oc1ccccc12	Fam108B counter 24.4 | Fam108b confirm 44.6 | Fam108b inh 85.0
Cc1cccc(C(=O)N[C@H](C(=O)Nc2ccc3c(c2)OCO3)C(C)C)c1	none (no result: Fam108B counter, GSTO1 inh, PME-1 inh, LYPLA2 inh, LYPLA1 inh)
COc1ccc(C2Nc3cccc4cccc(c34)N2)cc1Br	Fam108B counter 36.6, PME-1 inh 31.8 | Fam108b confirm inactive
S=C(NCc1ccccc1)NCc1cccc(CNC(=S)NCc2ccccc2)c1	Fam108B counter 35.6, PME-1 inh 34.7 | Fam108b confirm 24.9
Cc1cccc(CN2CCSc3sccc3C2=O)c1	none
COc1cccc2c1OCC(C(=O)Nc1nccs1)=C2	none
C/C(=N\Nc1ccc(C(=O)O)cc1)c1ccc2c(c1)Nc1ccccc1S2	Fam108B counter 30.3, PME-1 inh 27.9 | Fam108b confirm 27.3
COc1ccc(C(=O)Cn2nc(CNc3ccc(Br)cc3)[n+]3c2CCCCC3)cc1	none
O=C(Nc1ccccc1F)Nc1cccc2ccc(O)cc12	Fam108B counter 18, PME-1 inh 34 | Fam108b confirm inactive
CC(C)(C)c1nc2scc(-c3cccs3)c2c(=O)o1	Fam108B counter 55 | Fam108b confirm 106 | Fam108b inh 85
COc1cc(OC)c2cc(C(=O)N/N=C/c3cccc(OC)c3O)[nH]c2c1	Fam108B counter 22.5, PME-1 inh 43.7 | Fam108b confirm 22.2
O=C(Nc1ccc(N2CCCCC2)c(Cl)c1)c1ccc(N2CCOCC2)c([N+](=O)[O-])c1	Fam108B counter 19 | Fam108b confirm inactive
CC(C)C(=O)Nc1nc2cc3c(cc2s1)OCO3	none
CCOCCCNC(=O)c1cccc(OC2CCN(S(C)(=O)=O)CC2)c1	none
O=S(=O)(c1cccc(-c2n[nH]c(=S)n2-c2ccc(OC(F)(F)F)cc2)c1)N1CCOCC1	none (no result: Fam108B counter, GSTO1 inh, PME-1 inh, LYPLA2 inh, LYPLA1 inh)
COC(=O)CCC(=O)OC1(C)C(=O)C2=CN(CCc3c[nH]c4ccccc34)C(c3ccc(OC)cc3)=CC2=C(Br)C1=O (stereo not given)	none
COc1ccc(O)c(/C=N/NC(=S)Nc2cccc(S(=O)(=O)N(C)C)c2)c1	Fam108B counter 37, PME-1 inh 53 | Fam108b confirm inactive
O=C1CCCC(O)=C1N=Nc1ccc(C(=O)O)cc1	Fam108B counter 25 | Fam108b confirm 20
CC(=O)Nc1ccc(N=Cc2c(O)c(C(=O)Nc3ccccc3)cc3ccccc23)cc1	Fam108B counter 22 | Fam108b confirm inactive
Cc1ccc(N(C(=O)c2csnn2)C(C(=O)NC2CCCCC2)c2cccnc2)c(C)c1 (stereo not given)	none
COc1ccc(Nc2sc(C(=O)Nc3cccc(Cl)c3)c(N)c2C(=O)Nc2ccccc2OC)cc1	Fam108B counter 51, PME-1 inh 30 | Fam108b confirm inactive
Oc1c(Br)cc(/C=N/n2c(-c3ccccc3)n[nH]c2=S)c(Br)c1O	Fam108B counter 34 | Fam108b confirm 41
COCCNC(=O)CN1CCN(S(=O)(=O)c2ccc3c(c2)CCCC3)CC1	none (no result: Fam108B counter, GSTO1 inh)
O=C(Nc1cc(S(=O)(=O)N2CCOCC2)ccc1N1CCCC1)c1cnccn1	Fam108B counter 18 | Fam108b confirm 23
Cc1cccc(-c2nc(Nc3ccc(N4CCOCC4)cc3)c3ccccc3n2)c1	Fam108B counter 20 | Fam108b confirm inactive
Cc1ccc(C)c(S(=O)(=O)Nc2cc(SCC(=O)O)c(O)c3ccccc23)c1	Fam108B counter 28.7, GSTO1 inh 87.0, PME-1 inh 27.7, LYPLA2 inh 35.0 | Fam108b confirm inactive
Nc1ccc(C(=O)Nc2ccc(NC(=O)c3ccco3)c(O)c2)cc1	none
Cn1ccnc1SCC(=O)Nc1cc(S(=O)(=O)N2CCOCC2)ccc1Cl	none
CCCOc1ccc(C2Nc3cccc4cccc(c34)N2)cc1	Fam108B counter 25.5, PME-1 inh 49.4 | Fam108b confirm inactive
Cc1ccc(C2CC(c3ccco3)n3nc(N)nc3N2)cc1 (stereo not given)	none
COc1ccc(-c2cc(=O)c3c(O)cc(O)cc3o2)cc1	none
Cc1c(Br)c(=O)oc2c(Br)c(O)c(O)cc12	Fam108B counter 24.7 | Fam108b confirm 21.0
O=C(NCCc1nnc2ccc(NCC3CCCO3)nn12)c1ccccc1 (stereo not given)	none
Cc1ccc(C(=S)NCS(=O)(=O)c2ccc(C)cc2)cc1	none
O=C(N/N=C/c1ccc([N+](=O)[O-])cc1)c1ccc(COc2ccccc2-c2ccccc2)cc1	Fam108B counter 26 | Fam108b confirm inactive
Cc1ccc(C2C3=C(CC(C)(C)CC3=O)N=C3c4ccccc4C(=O)C32)cc1 (stereo not given)	Fam108B counter 22.9 | Fam108b confirm inactive
O=C(Nc1cccc2ncccc12)c1cccc(F)c1	none
Cc1ccc(NC(=O)COc2ccc(Br)cc2CO)cc1S(=O)(=O)N1CCOCC1	none (no result: Fam108B counter, GSTO1 inh, PME-1 inh, LYPLA2 inh, LYPLA1 inh)
O=C(Nc1ccc(F)cc1)Nc1ccc(N2CCCC2)c(S(=O)(=O)Nc2ccccc2Cl)c1	Fam108B counter 25.4 | Fam108b confirm 36.8 | Fam108b inh 95.0
Cc1cc(C)n(CCNC(=O)c2cc(COc3ccc4ncccc4c3)on2)n1	none
C/C(=N\NC(=O)CSCc1ccccc1Br)c1cccc([N+](=O)[O-])c1	none
O=C(NC(=S)Nc1cccc2cc(O)ccc12)c1ccccc1Br	none
COc1ccc(/C=N/NC(=O)c2cc(C34CC5CC(CC(C5)C3)C4)[nH]n2)cc1O	Fam108B counter 24 | Fam108b confirm inactive
Fc1ccc(C2Nc3cccc4cccc(c34)N2)cc1	Fam108B counter 33.4, GSTO1 inh 37.1 | Fam108b confirm inactive
O=C(NCc1ccco1)c1cccc(Nc2nc3ccc(Br)cc3[nH]2)c1	Fam108B counter 25.4 | Fam108b confirm inactive
CCCN(CC(=O)Nc1ccccc1OC)C(=O)c1ccc2c(c1)NC(=O)C(C)S2 (stereo not given)	none (no result: Fam108B counter, GSTO1 inh)
CCCCN1C(=S)NC[C@@H]1c1ccccc1	none
O=C(COc1ccc(F)cc1)NCCNC(=O)COc1ccc(F)cc1	none (no result: Fam108B counter, GSTO1 inh, PME-1 inh, LYPLA2 inh, LYPLA1 inh)
O=C(Nc1nc2ccccc2s1)C1CCN(S(=O)(=O)c2cc([N+](=O)[O-])ccc2Cl)CC1	none
Cn1c(=O)c(Nc2ccc(O)cc2)c2c3c(cccc31)C(=O)c1ccccc1-2	Fam108B counter 23, PME-1 inh 36 | Fam108b confirm 22
Nc1ccc(O)cc1	Fam108B counter 64, GSTO1 inh 98, PME-1 inh 50 | Fam108b confirm inactive
NNC(=S)NCc1ccccc1	none
Cc1cc(=O)oc2cc(OCc3ccccc3)ccc12	none

Bioassay records (PubChem)
